Measurements reported in ChEMBL document CHEMBL4513146, “CO-ADD screening of Karazin Kharkiv National University (Ukraine) compounds”.
Measured potencies and affinities stand elsewhere.

Assays:
Klebsiella pneumoniae = settings: Concentration 32 ug.mL-1;; ASSAY_TEST Inhibition of Bacterial Growth; detection method Absorption (OD600); MEDIA CAMHB; plate type 384well; NBS; CORNING #3640; time 18 hr
Candida albicans = settings: Concentration 32 ug.mL-1; ASSAY_TEST Inhibition of Fungal Growth; detection method Absorption (OD530)
Cryptococcus neoformans = settings: Concentration 32 ug.mL-1; ASSAY_TEST Inhibition of Fungal Growth; detection method Resazurin; Absorption (OD600-OD570); plate type 384well; NBS; CORNING #3640

| Structure (SMILES) | Inhibition (Klebsiella pneumoniae) [%] | Inhibition (Candida albicans) [%] | Inhibition (Cryptococcus neoformans) [%] |
| --- | --- | --- | --- |
| CC(C)c1ccc(NC(=O)Cn2nc3c(Sc4ccccc4)nccn3c2=O)cc1 | -10.24 | 23.16 | -7.48 |
| Cc1ccc(Cl)cc1NC(=O)Cn1nc2c3c4c(sc3ncn2c1=O)CCCCC4 | 13.99 | 1.16 | -31.5 |
| O=C(Cn1nc2ccc(Sc3ccccc3)nn2c1=O)Nc1ccc(F)c(Cl)c1 | 8.09 | 1.47 | -7.06 |
| COc1cc(NC(=O)C(C)Sc2nnc3c(=O)n(-c4ccc(F)cc4)ccn23)cc(OC)c1 (configuration not stated) | 6.23 | 7.68 | -7.14 |
